Drawing on PubChem BioAssay AID588492 (Sanford-Burnham Center for Chemical Genomics, 2011), this text covers protection from H2O2 cell death for 25 compounds.

Molecules are shown by their SMILES. Screen size: about 360,000 compounds; about 2,300 (0.64%) were called active. The full list was thinned out, with actives kept by preference. A number with no mark means an inactive call.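 How the source made its calls: active means compounds giving at least 50% protection of heart cells from peroxide-induced death in the single-dose screen, raw or plate-pattern-corrected value; inactive means the rest.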

A short description of this assay: cardioprotection against H2O2-induced cell death, primary screen, uHTS, H9c2 cells, ATPLite luminescence (AID 588492).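 Further: 0% = DMSO wells with peroxide and 100% = DMSO wells without peroxide.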 As to conditions: H9c2 cardiomyocytes, H2O2 injury protection, 2 h, at 20 µM, hits give high values. In general terms: ATP-based viability assays read luminescence as a measure of living cells.
Take `Cc1[nH]n(-c2cccc(Cl)c2)c(=O)c1/C=N/n1c(C)nc2ccccc2c1=O`: the protection from H2O2 cell death was 50.4% (active).

For the compound `COc1ccc(S(=O)(=O)/N=C2\C=C(NS(=O)(=O)c3ccccc3)C(=O)c3ccccc32)cc1`, the protection from H2O2 cell death is -11.4%. To `COc1ccc(C(C)(O)c2nc(-c3ccc(C)c(C)c3)cs2)cc1` (stereo not given) belongs -13.4%. Regarding `CC(C)(C)OC(=O)C[C@H]1C/C=C\C[C@@H](CC(=O)N[C@H](CO)Cc2ccccc2)C(=O)NC[C@@H](c2ccccc2)OC1=O`, the protection from H2O2 cell death is 10.5%. In the case of `Cc1nc(S(=O)(=O)c2ccc(Br)cc2)nc2c1CCC2` it was -2.2%. Consider `Cn1nnnc1-c1cc(Cl)cc(Cl)c1`, for which the protection from H2O2 cell death is -2.9%.

For `O=C1CCN(Cc2ccc([N+](=O)[O-])cc2)CCN1[C@H](CO)Cc1ccccc1`, the protection from H2O2 cell death was 0.1%. As to `Cc1cc(NC(=O)OC(C)C)ccc1-c1ccc(NC(=O)OC(C)C)cc1C`, the protection from H2O2 cell death is 0.3%. In the case of `COc1cc(NC(=O)COC(=O)c2ccc([N+](=O)[O-])s2)cc(OC)c1OC` it was 41.6%; in that of `Cc1c(Cl)c([N+](=O)[O-])nn1CCCC(=O)NC(C)c1ccccc1` (stereo not given), 5.3%. To `COc1ccc(-c2cc(C(=O)N(C)CC(=O)Nc3ccccc3Cl)c3ccccc3n2)cc1OC` belongs 49.1%; to `COc1ccc(/C=C2/S/C(=N/N=C3\CC4CCC3(C)C4(C)C)NC2=O)cc1` (stereo not given), -7.9%; to `O=C1N[C@H](Cc2c[nH]c3ccccc23)COC(=O)[C@H](Cc2ccc(F)cc2)C/C=C\C[C@H]1CC(=O)N(CCO)Cc1ccccc1`, 51.5% (active). With `N#C/C(=C\c1ccc(-c2cccc([N+](=O)[O-])c2)o1)C(=O)NCCN1CCOCC1`, the protection from H2O2 cell death was 55% (active).

With `O=C(c1cccnc1)N1CCN(S(=O)(=O)c2cccs2)CC1`, the protection from H2O2 cell death was 10.1%. In the case of `Oc1ccc(Br)cc1C=Nc1ccc2[nH]ncc2c1` it was 63.8% (active).

Regarding `O=C(OCCOCn1cc(Br)c(=O)[nH]c1=O)c1ccccc1`, the protection from H2O2 cell death was 7.1%. In the case of `O=C(COC(=O)c1ccc(S(=O)(=O)N2CCCCCC2)cc1)Nc1ccccc1C(F)(F)F` it was 2.5%. In the case of `CCOc1cccc(-c2nn3c(-c4ccccn4)nnc3s2)c1` it was 68% (active); in that of `Cc1c(C(=O)O)nnn1-c1nonc1N`, 3.3%; in that of `CCCc1c(C)nc2scc(-c3ccc(Cl)cc3)n2c1=O`, -0.2%.

For `O=C(CN1CCN(S(=O)(=O)c2cc(Cl)ccc2Cl)CC1)c1ccc(O)c(O)c1`, the protection from H2O2 cell death is 55.1% (active). To `C[C@H](O)[C@@H]1C(=O)N2CCc3c([nH]c4ccccc34)[C@@H]2C[C@@H]1N(C)C(=O)Nc1ccc(F)cc1` belongs -2.1%; to `Cc1ccc2nc(-c3ccc(NC(=O)c4cccnc4)cc3)oc2c1`, 48.1%; to `CC1(C(=O)NCC2CCOCC2)Cc2c(-c3cccc(C(N)=O)c3)ccnc2O1` (stereo not given), 9.5%.
